According to PMC7819943, “Rice protein-binding microarrays: a tool to detect cis-acting elements near promoter regions in rice”:
The full ranking holds about 39,000 sequences; the median of “fluorescence intensity (a.u.)” is about 4,300, and the highest 2% start at about 39,000. The list comes from a sample in which the highest values are over-represented; it also holds similar and randomly drawn sequences.

biological target: T1, OsSMF1 (Oryza sativa, UniProt Q6ZLB0 1-436); assay: protein-binding microarray (RPBM); PBS, 2% BSA, 51.3 ng/ul salmon testes DNA, 50 uM zinc acetate, 200 nM TF, 25 C, 1 h; high values mean tight binding; settings: protein: recombinant; tags: N-terminal polyhistidine and DsRed monomer fusion (pET32a); chain copies: 2; label: CyDye5-dUTP incorporated in the synthesized complementary strand; 3' TTTTT single-stranded linker to array surface; dsDNA, one strand shown
T1 sequence: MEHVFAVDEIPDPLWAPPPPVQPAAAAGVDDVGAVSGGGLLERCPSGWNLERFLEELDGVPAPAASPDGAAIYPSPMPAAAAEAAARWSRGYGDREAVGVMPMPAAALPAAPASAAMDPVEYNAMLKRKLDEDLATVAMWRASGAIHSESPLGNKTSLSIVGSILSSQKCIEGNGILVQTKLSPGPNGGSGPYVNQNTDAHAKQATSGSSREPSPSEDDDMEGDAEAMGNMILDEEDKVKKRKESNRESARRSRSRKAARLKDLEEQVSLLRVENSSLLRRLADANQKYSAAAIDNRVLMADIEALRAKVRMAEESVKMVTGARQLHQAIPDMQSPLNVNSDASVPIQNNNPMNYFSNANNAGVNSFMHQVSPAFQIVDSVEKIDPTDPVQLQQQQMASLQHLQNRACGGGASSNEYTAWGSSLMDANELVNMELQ
Summary of the method: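 Binding signal is defined as the fluorescence intensity of each feature in arbitrary units, read on an Axon 4000B scanner. Transcription factors with N-terminal polyhistidine and DsRed fusions came from E. coli BL21-CodonPlus and were purified on Ni–NTA. They were incubated at 200 nM for 1 h at 25 °C on a custom Agilent array that had been made double-stranded with Cy5-dUTP, with 50 µM zinc acetate present, and the array was washed.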

Sequence	binding signal
CATCCACGTGGTGCCGCACCTAACCAGCGTAGCAGTTGCTCGGAGTCACCTAGTGCAG	5710 fluorescence intensity (a.u.)
GCGTGGTGCTGGTCTCCAAGGATCCCGACAACATCCGCGACGGAGTCACCTAGTGCAG	5380 fluorescence intensity (a.u.)
CAGGGGCATTTCCGTAAACTCCCACGTGGCACAGATACGGCGGAGTCACCTAGTGCAG	13200 fluorescence intensity (a.u.)
ATATATACTCCAAGCTCGGTGAGCCAGCATCACCACCAACCGGAGTCACCTAGTGCAG	3220 fluorescence intensity (a.u.)
AGGAAAGGTTAATTACGTACGTACACGGGAAGGAGTAACCCGGAGTCACCTAGTGCAG	3340 fluorescence intensity (a.u.)
ATAATCTTCAGAGATCTCCTTGCCTGAAGTGTCTTATGTTCGGAGTCACCTAGTGCAG	42500 fluorescence intensity (a.u.)
CTCCCGCCGTGGCACGCGCGACGTGCCGCGTGCGCACAGGCGGAGTCACCTAGTGCAG	46800 fluorescence intensity (a.u.)
TGTTCATAAAAGTAAATGTGCGTGCGTGATTGTATTGTATCGGAGTCACCTAGTGCAG	12500 fluorescence intensity (a.u.)
GTCGTGTCGGCTGCCGATTACACTATCGGCAGTGCAGCCGCGGAGTCACCTAGTGCAG	4270 fluorescence intensity (a.u.)
TTTGCTCGTTGGCAGCGGCCAGCAGGCACGTGTAACGGCGCGGAGTCACCTAGTGCAG	4190 fluorescence intensity (a.u.)
GTCCGATCGGACGCACCACGCATCCTAGCCGTCCACGCCACGGAGTCACCTAGTGCAG	3180 fluorescence intensity (a.u.)
CTCCTGCCCACCAATCTTGCGGCGGAAAACAAGGCGTGATCGGAGTCACCTAGTGCAG	4000 fluorescence intensity (a.u.)
GCCCCGCGGCTTCCGGCTGCCGTCGCCGCGAGCCCCGTGGCGGAGTCACCTAGTGCAG	5050 fluorescence intensity (a.u.)
ATGGACTGTTTTGTCAACTAAGTAATGCATGACACGTGGACGGAGTCACCTAGTGCAG	14500 fluorescence intensity (a.u.)
GGGCCAATCTAGTTGTCAACTTCTACTACTGCTAGGAGGACGGAGTCACCTAGTGCAG	3410 fluorescence intensity (a.u.)
TAGTTATAAAGCACTGTAATTTTAGTTATAAATACAACATCGGAGTCACCTAGTGCAG	3260 fluorescence intensity (a.u.)
GTAACTAAAGATACAAAATTATTAGTGTAACCGGAGGCATCGGAGTCACCTAGTGCAG	34600 fluorescence intensity (a.u.)
CTCCTCTCCCGCGCGCCACGCCCTCCCTCCCCTTCCCCTTCGGAGTCACCTAGTGCAG	4060 fluorescence intensity (a.u.)
GAGCCACGGTGGAAGGGTATAATCGTAATTTCGCGTATGGCGGAGTCACCTAGTGCAG	3370 fluorescence intensity (a.u.)
AATAACCACGTATATATAACTTCTAACCCTAGTTAACAACCGGAGTCACCTAGTGCAG	3310 fluorescence intensity (a.u.)
GAAACTCTAAATCTGCCATTACCCCAAGTACATCATTAGTCGGAGTCACCTAGTGCAG	3310 fluorescence intensity (a.u.)

Sequence	binding signal
CGCTGTGTATATATGTGCAGGTCCATCCATGAGAGGTTGACGGAGTCACCTAGTGCAG	34900 fluorescence intensity (a.u.)
CATAGTTGACTTCCAAGGCAAGACAGATGAGATATGCATTCGGAGTCACCTAGTGCAG	45500 fluorescence intensity (a.u.)
AAACGGATAAGTTAGTAAGTAATTTCTTCCCTCCTAATTTCGGAGTCACCTAGTGCAG	45900 fluorescence intensity (a.u.)
CACCATTTTGGGCCGACACATCAAGCAGGCCAACGCGCAGCGGAGTCACCTAGTGCAG	3300 fluorescence intensity (a.u.)
CAGACAGACACAGAGAGATCGATATCAACATGCTTTAGTCCGGAGTCACCTAGTGCAG	3710 fluorescence intensity (a.u.)
TCCCTCTGACATGGTTCATTGATAGGTGGACTCTCTATTCCGGAGTCACCTAGTGCAG	3240 fluorescence intensity (a.u.)
ATGATTTATTATGTTCTGCCCTTCTTTGTTGTGACAAAGTCGGAGTCACCTAGTGCAG	3900 fluorescence intensity (a.u.)
CCTTAAATTTTCCTAAATCCTTACCTACCGTCATTCTCTCCGGAGTCACCTAGTGCAG	47400 fluorescence intensity (a.u.)
GGAAGCGGCTGCTGACAATGGGGATTAGATAGGCTAAGGGCGGAGTCACCTAGTGCAG	3700 fluorescence intensity (a.u.)
AGCTAGTACCTCACATGCATTCATCTTGCTTGCAATCCGTCGGAGTCACCTAGTGCAG	45100 fluorescence intensity (a.u.)
GAGAGAAGATAGTAGTGGTAGTAGTAGCTGAGCTGTGTCACGGAGTCACCTAGTGCAG	3360 fluorescence intensity (a.u.)
CCCACGGGATTGTCGGTCCCTCGTTTTGGTGATGCAGGACCGGAGTCACCTAGTGCAG	3570 fluorescence intensity (a.u.)
TTTTATGTATGTATTCAAATATTTCGATGTGACGGAATTTCGGAGTCACCTAGTGCAG	4210 fluorescence intensity (a.u.)
CTCATGTTGTTTGACGGTTTGACTCTCCTAGTTTATCATCCGGAGTCACCTAGTGCAG	3370 fluorescence intensity (a.u.)
TGATTTTGTTTTAATACATGCAATCTTTCGATCCAATGGCCGGAGTCACCTAGTGCAG	24000 fluorescence intensity (a.u.)
CACCCGCGTGTATGCCAGCTAGGCTTGGCTCCGACGTGGACGGAGTCACCTAGTGCAG	4790 fluorescence intensity (a.u.)
TCCTTTCGTTATCTGTACGGCAGTGACGTCCACGACTCGACGGAGTCACCTAGTGCAG	4340 fluorescence intensity (a.u.)
CGCCAACACGACGCTGTGCCGTGGCGCGCCGACAATCATCCGGAGTCACCTAGTGCAG	3600 fluorescence intensity (a.u.)
TCGCCCGCACGTGGCCCTCCTCTCCTCCCTCCCACCTCGTCGGAGTCACCTAGTGCAG	3380 fluorescence intensity (a.u.)
AAAATAATTAAAATAGTACGAGTAGATTCACACAAGATCTCGGAGTCACCTAGTGCAG	39900 fluorescence intensity (a.u.)
ACTTGATCAGCACACTCTGGTGACATGACAGCTGTAAAGTCGGAGTCACCTAGTGCAG	4180 fluorescence intensity (a.u.)
